MEP2-GFP yeast: alters MEP2-GFP fluorescence in TOR pathway yeast screen; S. cerevisiae MEP2-GFP strain, flow cytometry GFP, 3 h; 100% = DMSO control level; GFP response vs DMSO, % at 10 µM; hit rate 0.51% among 330,000;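 active means GFP response versus DMSO above a set limit, roughly screen mean plus 3 SD, cut at about 180% in these data; inconclusive means fewer than 70 cells counted for a yeast strain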;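 further: median GFP fluorescence of the barcode-gated MEP2-GFP cells per well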
AGP1 TOR yeast: alters AGP1-GFP fluorescence in TOR pathway yeast screen; S. cerevisiae AGP1-GFP multiplex flow cytometry, 3 h; GFP as percent of DMSO wells; hit rate 0.02% among 320,000; GFP response vs DMSO, % at 10 µM;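 active means GFP response relative to DMSO above a set limit, near screen average plus 3 SD, cut at about 150% in these data; inconclusive means fewer than 70 cells counted for the yeast strain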;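 further: median GFP channel fluorescence of the gated AGP1 strain per well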
VLA-4 inh: inhibition in a human VLA-4 binding assay. hit rate 0.2% among 330,000. VLA-4 expressing cells, ligand binding flow cytometry. inhibition, % (about 7 µM as worked out from the volumes in the protocol); in the data active means inhibition above about 50%
Target sequence (P13612 whole entry, looked up): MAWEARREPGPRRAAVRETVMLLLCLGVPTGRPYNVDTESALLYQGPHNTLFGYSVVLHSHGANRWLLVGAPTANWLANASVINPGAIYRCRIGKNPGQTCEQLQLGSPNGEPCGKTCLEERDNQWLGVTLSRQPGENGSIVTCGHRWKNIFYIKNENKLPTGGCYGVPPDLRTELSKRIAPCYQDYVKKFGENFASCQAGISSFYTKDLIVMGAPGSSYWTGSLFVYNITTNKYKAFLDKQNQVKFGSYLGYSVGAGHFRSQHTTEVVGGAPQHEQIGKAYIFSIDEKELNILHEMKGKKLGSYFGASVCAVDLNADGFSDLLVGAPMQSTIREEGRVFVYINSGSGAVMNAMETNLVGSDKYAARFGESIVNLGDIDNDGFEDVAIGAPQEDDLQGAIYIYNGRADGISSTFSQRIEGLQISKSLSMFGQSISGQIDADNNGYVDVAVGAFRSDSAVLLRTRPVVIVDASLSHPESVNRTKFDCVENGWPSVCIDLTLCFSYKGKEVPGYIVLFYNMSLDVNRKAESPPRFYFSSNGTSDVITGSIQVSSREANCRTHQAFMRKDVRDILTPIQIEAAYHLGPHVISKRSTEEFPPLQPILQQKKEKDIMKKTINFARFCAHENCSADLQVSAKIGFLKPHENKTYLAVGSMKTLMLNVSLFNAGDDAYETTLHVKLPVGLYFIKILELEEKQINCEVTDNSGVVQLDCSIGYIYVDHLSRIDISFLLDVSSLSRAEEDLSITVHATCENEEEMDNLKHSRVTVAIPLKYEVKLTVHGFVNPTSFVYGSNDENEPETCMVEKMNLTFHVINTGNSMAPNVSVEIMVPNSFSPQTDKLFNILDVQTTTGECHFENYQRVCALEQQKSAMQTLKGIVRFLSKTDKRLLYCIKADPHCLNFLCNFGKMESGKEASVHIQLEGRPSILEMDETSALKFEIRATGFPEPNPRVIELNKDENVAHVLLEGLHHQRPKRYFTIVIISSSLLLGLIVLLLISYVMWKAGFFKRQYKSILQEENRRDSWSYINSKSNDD
CIT2-GFP yeast: yeast TOR pathway CIT2-GFP modulation. S. cerevisiae CIT2-GFP strain, flow cytometry, 3 h; 100 means same as DMSO wells. hit rate 0.065% among 320,000. GFP response vs DMSO, % at 10 µM;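 active means GFP response relative to DMSO above a set limit, near the screen mean plus 3 SD, cut at about 150% in these data; inconclusive means Fewer than 70 cells measured for a yeast strain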;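 further: ratio of well median GFP fluorescence to mean of DMSO wells on the plate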
RPL19A-GFP yeast: modulators of TOR pathway RPL19A-GFP in S. cerevisiae; percent response vs DMSO, % at 10 µM; S. cerevisiae RPL19A-GFP strain, flow cytometry, 3 h; hits give low values; hit rate 0.3% among 330,000; AID 2025;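 active means percent response vs DMSO below 50%; inconclusive means fewer than 70 events counted for the yeast strain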;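 further: median channel GFP fluorescence of the barcoded RPL19A-GFP strain; ratio of sample median GFP to plate DMSO average so 100% = DMSO; lower means less RPL19A-GFP as with rapamycin TOR inhibition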
LAP4 TOR yeast: alters LAP4-GFP fluorescence in TOR pathway yeast screen; S. cerevisiae LAP4-GFP multiplex, flow cytometry GFP, 3 h; median GFP as percent of DMSO wells; GFP response vs DMSO, % at 10 µM; hit rate 0.34% among 320,000;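 active means GFP response vs DMSO above a set limit, about the screen mean plus 3 SD, cut at about 150% in these data; inconclusive means under 70 cell events counted for the yeast strain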
* marks the source's active call; other numbers are inactive results; i = inactive; ? = inconclusive; nt = not tested or not shown; + = active, no number; ! = not confirmed by another sample; [ ] = another dose, or the depositor's remark. The list is not random: actives were taken first. Their share in the collection is about 1.1%.

SMILES | MEP2-GFP yeast | AGP1 TOR yeast | VLA-4 inh | CIT2-GFP yeast | RPL19A-GFP yeast | LAP4 TOR yeast
C/C(CC(=O)Nc1ccccn1)=N\NC(=O)C(=O)Nc1ccccc1C | 249*[may fluoresce violet] | ? | 2 | ? | 67 | 65
Cc1ccc(CSc2nncn2-c2ccccn2)cc1 | 94 | 94 | 7 | 91 | 93 | 95
Cn1c(N)c(C(=O)COC(=O)c2cccs2)c(=O)n(C)c1=O | 273*[may fluoresce violet] | ? | 4 | ? | 64 | 60
c1ccc(SCc2nc3ccccc3s2)nc1 | 108 | 90 | -6 | 90 | 97 | 117
O=C(O)CNCC1COc2ccccc2O1 (stereo not drawn) | 256*[may fluoresce violet] | ? | 5 | ? | 15*[may fluoresce violet] | 135
Cn1ccnc1SCC(=O)Nc1cc(F)ccc1F | 112 | 121 | 5 | 168*[may fluoresce green] | 94 | 111
COc1cc2c(cc1OC)C(C(=O)Nc1cccc(C)n1)C(c1cccnc1)N(C)C2=O (stereo not drawn) | 256*[may fluoresce violet] | ? | -12 | ? | 49*[may fluoresce violet] | 77
O=C(NCCc1ccccc1F)C1CCC(=O)N(Cc2ccc(Cl)cc2)C1 (stereo not drawn) | 109 | 99 | 2 | 112 | 109 | 84
CC1CN(C(=O)CSc2nnc(-c3ccccc3)o2)CC(C)O1 (stereo not drawn) | 86 | 94 | -3 | 91 | 80 | 83
CCc1ccc(Nc2nnc(SCC(=O)Nc3sccc3C(N)=O)s2)cc1 | 194*[may fluoresce violet] | 17 | 10 | ? | 40*[may fluoresce violet] | 86
CCC(NC(=S)NCc1ccc(F)cc1)c1ccccc1 (stereo not drawn) | 91 | 103 | 7 | 100 | 98 | 92
O=C(C[C@H]1C/C=C\CC[C@H](Cc2ccc(F)cc2)C(=O)OC[C@H]2CCCN2C1=O)N[C@@H](CO)Cc1ccccc1 | 97 | 101 | 4 | 88 | 95 | 104
COc1ccc(C2(CNC(=O)c3ccccc3)CCCC2)cc1OC | 614*[may fluoresce violet] | ? | 6 | ? | 37*[may fluoresce violet] | 86
O=C(OCc1nnc(-c2ccc([N+](=O)[O-])cc2)o1)C1CC(=O)N(CCc2ccccc2)C1 (stereo not drawn) | 92 | 93 | -1 | 92 | 94 | 97
COc1cccc2c1Oc1ncccc1N(C(=O)CCC(=O)NCc1cccc(C)c1)C2 | 148 | 15 | 1 | 103 | 38* | 89
Cn1c(=O)c2c(SCC(=O)N3CCOCC3)nc(-c3ccccc3F)nc2n(C)c1=O | 103 | 103 | 0 | 98 | 99 | 111
NC(=O)C1CC(=O)N(CCc2ccc(F)cc2)C1 (stereo not drawn) | 103 | 101 | 5 | 103 | 104 | 94
O=C(Nc1cc(S(=O)(=O)N2CCOCC2)ccc1N1CCOCC1)c1ccccc1Cl | 102 | 99 | 2 | 104 | 97 | 99
Cc1cccn2c(=O)nc(SCC(=O)Nc3ccc4c(c3)OCCO4)nc12 | 95 | 106 | 3 | 83 | 97 | 106
COc1cccc(/C=N/NC(=O)c2cccc3ccccc23)c1OC | 98 | 107 | 4 | 93 | 96 | 112
Cc1cc(C)cc(N(CC(=O)Nc2ccc(C(F)(F)F)cc2)S(=O)(=O)c2c(C)[nH]c(=O)[nH]c2=O)c1 | 99 | 99 | -11 | 102 | 98 | 88
Cc1cccn2c(=O)c(/C=C(\C#N)C(=O)NCc3ccco3)c(N3CCCCC3)nc12 | 178*[may fluoresce violet] | 16 | 13 | ? | 62 | 89
Cc1ccc(O)c(CNc2cnc3ccccc3c2)c1 | 223*[may fluoresce violet] | 17 | -1 | ? | 53 | 93
Cc1ccc(C(=O)Nc2nnc(CC(=O)N/N=C/c3ccc(O)c(O)c3)s2)cc1 | 185* | 95 | 5 | 145 | 108 | 130
C(=N\Nc1nc2ccccc2[nH]1)/c1ccccc1 | 102 | 105 | -3 | 101 | 101 | 102
SMILES | MEP2-GFP yeast | AGP1 TOR yeast | VLA-4 inh | CIT2-GFP yeast | RPL19A-GFP yeast | LAP4 TOR yeast
COc1ccc(C(=O)COC(=O)CNC(=O)C2CCCCC2)c(OC)c1 | 101 | 111 | -4 | 111 | 100 | 96
CN(C)C(CNC(=O)c1ccc(C(=O)c2ccccc2)cc1)c1ccccc1 (stereo not drawn) | 252*[may fluoresce violet] | ? | 29 | ? | 41*[may fluoresce violet] | 82
COc1ccc(N=Cc2cc(Cc3ccccc3Cl)cc([N+](=O)[O-])c2O)cc1OC | 234* | 77 | 4 | 107 | 98 | 107
O=C(CC(=O)NC1CCCCC1)N/N=C/c1ccc(Cl)cc1 | 230*[may fluoresce violet] | 25 | 4 | ? | 71 | 81
COc1ccc(-c2csc(N(Cc3ccccc3)C(=O)COc3ccc(Cl)cc3)n2)cc1 | 260*[may fluoresce violet] | ? | -5 | ? | 13*[may fluoresce violet] | 127
O=C(OCC(=O)N1CCN(C(=O)c2ccco2)CC1)c1cn(-c2ccccc2)nc1-c1ccccc1 | 102 | 103 | 2 | 92 | 90 | 100
O=C(NCC1CCCO1)c1ccc(Br)c(S(=O)(=O)N2CCOCC2)c1 (stereo not drawn) | +[may fluoresce green] | 786*[may fluoresce green] | i | +[may fluoresce green] | 775 | +[may fluoresce green]
COc1ccc(Nc2cc(C)nc3ccc(OC)cc23)cc1 | 102 | 97 | 4 | 100 | 100 | 89
Cc1noc(C(=O)NCc2ccccc2)c1Cl | 102 | 98 | 12 | 95 | 98 | 111
CCOc1cc(/C=C\c2nc(O)c([N+](=O)[O-])c(=O)[nH]2)ccc1OC(C)C | 607*[may fluoresce violet] | ? | 3 | ? | 53 | 66
Cc1ccc(S(=O)(=O)N2CCCCC2)cc1NC(=O)CSc1nnc(C2CC2)n1C | 96 | 96 | 7 | 102 | 96 | 98
Cc1ccc(/C=C/C(=O)c2ccccc2)cc1 | 103 | 114 | 6 | 107 | 114 | 111
CCn1c(SCC(=O)N2CC(=O)Nc3ccccc32)nnc1-c1ccoc1C | 107 | 101 | 13 | 101 | 101 | 106
Cc1ccc2nc(COC(=O)c3ccc(Cl)nc3)cc(=O)n2c1 | 99 | 93 | 7 | 86 | 92 | 107
OC(CNCCCN1CCCCC1)COc1ccccc1 (stereo not drawn) | 198*[may fluoresce violet] | 29 | -2 | ? | nt | 92
C[C@@H](C(=O)Nc1nc2ccc(F)cc2s1)N1C(=O)C2CC=CCC2C1=O (stereo partly drawn) | 612* | 156* | -1 | 139 | 65 | 189*
Cc1ccccc1NC(=O)COC(=O)c1cc(S(=O)(=O)N2CCOCC2)ccc1C | 96 | 94 | 12 | 96 | 96 | 93
N=c1c(C(=O)NCC2CCCO2)cc2c(=O)n3ccccc3nc2n1Cc1ccco1 (stereo not drawn) | 109 | 88 | -4 | 99 | 102 | 104
CC(=O)c1cc2c(cc1NS(=O)(=O)c1ccccc1Br)OCO2 | 608*[may fluoresce violet] | 23 | -8 | ? | 59 | 99
CC(C)OCCCn1c(=N)c(C(N)=S)cc2c(=O)n3ccccc3nc21 | 633*[may fluoresce violet] | 35 | -33 | ? | 48*[may fluoresce violet] | 91
CCOc1ccc(CN(C)c2nc(-c3cccnc3)nc3ccccc23)cc1OC | 259*[may fluoresce violet] | ? | 5 | ? | 48*[may fluoresce violet] | 84
OC(CN1CCOCC1)CN1CCOCC1 | 226*[may fluoresce violet] | ? | 3 | ? | 64 | 73
O=C(C(=O)N1CCOCC1)c1cn(CC(=O)N2CCCCC2)c2ccccc12 | 106 | 109 | 4 | 105 | 105 | 98

From PubChem
